Measurements from PubChem BioAssay (NCATS).
“And” between values parts separate entries of the source, which are not always exact repeats. Equal entries are not always repeated. Records with an inconclusive call do not appear. Unmarked numbers belong to inactive results. The source made the active and inactive calls. Calls come from the whole dose curve; as a rule, active = well fitted cell-killing curve with a large enough effect; inconclusive = small, poorly fitted or top-dose-only effect; inactive = flat fitted curve, though single readings scatter.

Assay: qHTS of pediatric cancer cell lines to identify multiple opportunities for drug repurposing: Primary screen for BT-12 cells (AID 1347101); note: nearly all actives have a fitted effect of over 25% in size
Conditions: BT-12 viability, CellTiter-Glo luminescence, 48 h; series mostly up to 57.3 µM; activity change, negative = cytotoxic: at the top concentration
From the text: Drug repurposing or repositioning has been offered as a strategy for drug development in oncology programs. This approach has special potential for childhood cancers and other rare or orphan diseases, where the expected return on new drug development has been a disincentive to pharmaceuticals.
In this project we exploit the poly-pharmacology of drugs to discover new indications via phenotypic screening of a panel of 19 well-characterized cell lines derived from solid tumors seen in children and adolescents. The goal is to identify approved drugs with previously unrecognized anticancer properties that has the potential to reveal new mechanisms and biological processes involved in carcinogenesis or drug resistance. We employed a titration-based paradigm (quantitative high-throughput screening or qHTS), where all compounds were tested at multiple concentrations for their effect on cell viability. Concentration-response curves (CRCs) were derived directly from the primary screen, and both potency and efficacy values were used to identify compounds with robust bioactivity profiles. We screened the NIH Chemical Genomics Center (NCGC) Pharmaceutical Collection (NPC) and Mechanism Interrogation Plate (MIPE) small molecule collections of approved and investigational compounds against these cell lines; and measured metabolically active cells after 48 hours of compound treatment as a proxy for cell viability.
Assay Submitter: Nathalia J. Martinez, National Center for Advancing Translational Sciences, National Institutes of Health, Rockville, MD, USA; email: natalia.martinez@nih.gov
[1] Shen, M et al. Quantitative high-throughput phenotypic screening of pediatric cancer cell lines identifies multiple opportunities for drug repurposing. Oncotarget 2017 Dec 19;9(4):4758-4772. PMID 29435139.
The cells were obtained from University of North Carolina (UNC), Pediatric Preclinical Testing Program (PPT), and Coriell Institute (CI).
qHTS cell viability assay:
Cells were assayed in growth media at a density of 500-1,000 cells/well. Five microliters of cells were dispensed into 1,536-well, white, solid-bottom, TC-treated plates (Greiner Bio One) using a multidrop dispenser and incubated at 37 degrees C, 5% CO2, under a humidified atmosphere for 5 hours. Twenty-three nanoliters of compounds and controls (neutral control DMSO or positive control bortezomib at final concentration of 2.3 µM) were subsequently transferred by Kalypsys pintool. For primary screens, the MIPE collection was tested at 11-point dilutions (final concentrations range from 0.78 nM to 46 µM) and the NPC collection at 8-point dilutions (final concentrations range from 0.59 nM to 46 µM). Compounds tested in follow-up screens were assayed at 11-point dilutions. Cells were incubated for 48 hours, followed by addition of 3 µL of CellTiter-Glo (Promega). After a 15 min incubation at room temperature, samples were analyzed for luminescence intensity using a ViewLux High-throughput CCD imager equipped with clear filters.
Potency is the fitted concentration of half-maximal effect.

Row | Structure (SMILES) | Potency | activity change, negative = cytotoxic
1 | CC(S)C(=O)NCC(=O)O (stereo not given) | inactive | –
2 | Cc1cccc(C#Cc2ccccc2)n1 | – | -8.87%
3 | O=P(O)(O)C(O)(Cn1ccnc1)P(=O)(O)O | – | 8.62% [at 20.1 µM]
4 | CC(=O)Nc1ccc(O)cc1 | – | -0.986%
5 | Nc1ncn([C@H]2C[C@H](O)[C@@H](CO)O2)c(=O)n1 | – | -19%
6 | O=Nc1c(-c2c(O)[nH]c3cc(Br)ccc23)[nH]c2ccccc12 | 24.3 µM (active) | –
7 | COc1cc(OC)c(C(=O)CCCN2CCCC2)c(OC)c1 | inactive | –
8 | CCC(C)(Oc1ccc(C2(c3ccc(OC(C)(CC)C(=O)O)cc3)CCCCC2)cc1)C(=O)O (stereo not given) | – | 17.3%
9 | CCCCN(CCCC)CCC(O)c1cc2c(Cl)cc(Cl)cc2c2cc(C(F)(F)F)ccc12 (stereo not given) | – | -9.8%
10 | CCc1nc(N)nc(N)c1-c1ccc(Cl)cc1 | 8.71 µM (active) and 10.9 µM (active) | –
11 | Nc1nc(OCc2ccccc2)c2[nH]cnc2n1 | – | -2.13%
12 | O=C(NC(Cc1cc(=O)[nH]c2ccccc12)C(=O)O)c1ccc(Cl)cc1 (stereo not given) | inactive | –
13 | CN1C(C(=O)Nc2ccccn2)=C(O)c2sccc2S1(=O)=O | inactive | –
14 | CCCCCCCCOc1ccccc1C(=O)Nc1ccc(C(=O)OCC[N+](C)(CC)CC)cc1 | 17.4 µM (active) | –
15 | CCCCc1ccc2nc(NC(=O)OC)[nH]c2c1 | 27.3 nM (active) and 61.7 nM (active) | –
16 | CC(=O)N1CCN(c2ccc(OC[C@H]3CO[C@](Cn4ccnc4)(c4ccc(Cl)cc4Cl)O3)cc2)CC1 | 24.3 µM (active) | –
17 | Cc1cc(Cl)ccc1OCCCC(=O)NO | – | -14.8%
18 | Clc1ccc(C(Cn2ccnc2)OCc2ccc(Sc3ccccc3)cc2)c(Cl)c1 (stereo not given) | – | 7.77%
19 | CC(C)(S)[C@@H](N)C(=O)O | – | 7.51%
20 | Cc1ccc(C(=O)c2cc(O)c(O)c([N+](=O)[O-])c2)cc1 | – | 3.08%

Row | Structure (SMILES) | Potency | activity change, negative = cytotoxic
21 | C[C@@H](c1ncncc1F)[C@](O)(Cn1cncn1)c1ccc(F)cc1F | – | 1.22%
22 | CC[C@]1(O)C[C@H]2CN(CCc3c([nH]c4ccccc34)[C@@](C(=O)OC)(c3cc4c(cc3OC)N(C=O)[C@H]3[C@@](O)(C(=O)OC)[C@H](OC(C)=O)[C@]5(CC)C=CCN6CC[C@]43[C@@H]65)C2)C1 | 15.3 nM (active) and 19.5 nM (active) | –
23 | CC1=C(C)C(=O)C(C(CCCCCC(=O)O)c2ccccc2)=C(C)C1=O (stereo not given) | inactive | –
24 | CC(C)[N+]1(C)[C@@H]2CC[C@H]1CC(OC(=O)C(CO)c1ccccc1)C2 (stereo not given in full) | – | -14%
25 | NC(=O)Cc1cccc(C(=O)c2ccccc2)c1N | inactive | –
26 | Cc1ccc(Nc2nccc(N(C)c3ccc4c(C)n(C)nc4c3)n2)cc1S(N)(=O)=O | 12.3 µM (active) and 15.3 µM (active) | –
27 | CCN(CCO)CCCC(C)Nc1ccnc2cc(Cl)ccc12 (stereo not given) | inactive | –
28 | CNC[C@H](O)c1ccc(O)c(O)c1 | inactive | –
29 | COc1cc2nc(N3CCN(C(=O)C4CCCO4)CC3)nc(N)c2cc1OC (stereo not given) | inactive | –
30 | O=C1NC(=O)C(c2ccccc2[N+](=O)[O-])=C1Nc1ccc(O)c(Cl)c1 | – | -2.94%
31 | C[C@H](Cc1ccc(O)c(O)c1)[C@@H](C)Cc1ccc(O)c(O)c1 | 15.3 µM (active) | –
32 | C[C@]12CCC(=O)C=C1CC[C@@H]1[C@H]2[C@@H](O)C[C@@]2(C)[C@H]1CC[C@]2(O)C(=O)CO | – | 11.8%
33 | S=c1nc[nH]c2nc[nH]c12 | 15.5 µM (active) and 24.3 µM (active) | –
34 | C=CCc1cc(OC)c(O)c(C(=O)NCCO)c1 | inactive | –
35 | Clc1ccc2c(N3CCN(CCCN4CCN(c5ccnc6cc(Cl)ccc56)CC4)CC3)ccnc2c1 | – | 1.32% [at 20.1 µM]
36 | c1cnc2cc3c(cc2n1)C1CNCC3C1 | – | 11%
37 | CCOc1cc(CC(=O)N[C@@H](CC(C)C)c2ccccc2N2CCCCC2)ccc1C(=O)O | – | 3.82%
38 | O=C(O)CCNC(=O)c1ccc(N=Nc2ccc(O)c(C(=O)O)c2)cc1 | inactive | –
39 | CC(=O)NC[C@H]1CN(c2ccc(N3CCOCC3)c(F)c2)C(=O)O1 | – | -18.4%
40 | CCCc1cc(=O)[nH]c(=S)[nH]1 | inactive | –
